Screens from PubChem.
Sampled rows, rich in hits. Any-hit rate of the full collection: about 6.8%.
NADH enzymes: inhibitors of PK/LDH coupling enzymes, profiling panel, artefact control, biochemical, MLSMR library; coupled PK/LDH NADH assays, four targets; IC50, µM (doses to about 10 µM), for the others: at the top dose inhibition; 65,000 compounds, 0.02% hits; AID 774, 2007;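 active means single-dose screening hits from any of four coupled enzyme assays that gave an IC50 when retested across doses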;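 further: the DPM-DC format reads NADH fluorescence rather than 340 nm absorbance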
Abs 340nm: compound light absorbance at 340 nm, profiling panel, artefact control, biochemical, MLSMR library, data from PS, PMK, MK assays; compound absorbance at 340 nm, fold over control; AID 708, 2007; fold change at 10 µM; 65,000 tested, under 10 active;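 active means at 10 µM dose, initial 340 nm absorbance at least 2 fold that of control wells; inactive means change under 2 fold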;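 further: initial absorbance extrapolated from kinetic A340 decline of NADH oxidation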
Spn PMK inh: S. pneumoniae PMK inhibitors, primary screen, biochemical, mevalonate pathway, pilot trial included | 65,000 compounds, 0.49% hits | phosphomevalonate kinase (Streptococcus pneumoniae D39) | purified PMK, PK/LDH-coupled NADH absorbance 340 nm | inhibition, % at 10 µM;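 active means top-ranked compounds by inhibition in the single 10 µM screen, taking a fixed number of the strongest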;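 further: 0% = full reaction with DMSO carrier and 100% = background rate without enzyme reaction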
Fluor 339 460: intrinsic fluorescence of library compounds, ex339/em460 – biochemical, MLSMR library, data from DPM-DC assay, artefact control, profiling panel. compound autofluorescence, ex339/em460 nm, NADH buffer; hits give high values; 1 = no-compound wells, NADH background. fluorescence fold increase at 10 µM. 65,000 compounds, 5.5% hits;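 active means at 10 µM, mean starting fluorescence two-fold or more over control wells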;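 further: signal is the first read of a kinetic run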
DPM-DC inhibit: S. pneumoniae DPM-DC inhibitors, primary screen, biochemical, PK/LDH-coupled NADH fluorescence; 65,000 compounds, 0.49% hits; diphosphomevalonate decarboxylase (Streptococcus pneumoniae D39); purified DPM-DC; AID 556, 2006; calls only at 10 µM;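 active means the 320 compounds with the highest percent inhibition in the single-dose primary screen, excluding strongly autofluorescent ones, cut at about 32% in these data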;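 further: kinetic rate of NADH fluorescence loss reporting ADP formed by the decarboxylase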
MK inhibit: S. pneumoniae MK inhibitors, primary screen, biochemical, PK/LDH-coupled NADH absorbance. mevalonate kinase [Streptococcus pneumoniae D39]. purified MK, PK/LDH-coupled NADH absorbance 340 nm. inhibition, % at 10 µM. 65,000 compounds, 0.48% hits. AID 555, 2006;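 active means ranked among the strongest by inhibition in the single 10 µM screen, a fixed top-ranked set picked for dose follow-up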
* marks the source's active call; other numbers are inactive results; i = inactive; · = no result shown.

SMILES	NADH enzymes	Abs 340nm	Spn PMK inh	Fluor 339 460	DPM-DC inhibit	MK inhibit
CC1Cc2cc(/C(O)=C3/C(=O)C(=O)N(CC4CCCO4)C3c3ccco3)ccc2O1 (stereo not given)	9%	1.1	6	1.1	i	12
Cc1ccc(-c2nc(-c3cccnc3)no2)cc1	7%	1	3	1.1	i	6
N#Cc1nc(Cc2cccc3ccccc23)oc1N1CCCCC1	1%	1	0	1.1	i	4
Cc1ccc(CNC(=O)CSc2nc(N3CCCCC3)nc(N3CCCCC3)n2)cc1	3%	1	2	1.1	i	6
FC(F)(F)c1cccc(CN2CCCCCC2)c1	17%	1.1	5	1.1	i	45*
COc1cccc(N2CCN(CC(=O)c3c[nH]c4ccc(OC)cc34)CC2C)c1 (stereo not given)	3%	1	7	1.1	i	3
CCOC(=O)c1c(NC(=O)c2ccco2)sc2c1CCCCC2	8%	1.1	15	2.1*	·	0
O=C(OC(C(=O)NCc1cccs1)c1ccccc1Cl)c1ccco1 (stereo not given)	8%	0.99	14	1	i	6
N#Cc1c(-c2ccccc2)cc(-c2ccco2)c(C#N)c1N	4%	1.1	0	2.3*	·	8
C#CCOc1ccc2c(C)cc(=O)oc2c1	8%	1	7	3.9*	·	8
COc1ccc2c(c1)OCC1=C2CCC2(C)C(=O)CC=C12 (stereo not given)	7%	1.1	7	3.6*	·	6
COC(=O)c1c(NC(=O)c2ccco2)sc(C)c1C	1%	1.1	0	2.1*	·	1
COc1cccc(C(=O)N2CCN(Cc3ccc4c(c3)OCO4)CC2)c1OC	3%	1	0	1.1	i	8
Cc1ccccc1Nc1cc2ccccc2c(=O)[nH]1	13%	1	4	2.8*	·	0
CCN(CC)c1ccc(C2C(C(=O)OC)=C(C)NC(C)=C2C(=O)OC)cc1	9%	1.1	10	1.2	i	8
COc1ccc(C2C=C(c3ccccc3)Nc3nc(CCCO)nn32)cc1 (stereo not given)	9%	1.1	17	4.9*	·	1
O=C(Nc1nc2nc(-c3ccccc3)cc(-c3ccccc3)n2n1)c1ccco1	5%	1.1	0	4*	·	9
COc1ccc(-c2nc3ccccc3c(=O)n2CCN2CCOCC2)cc1	3%	1	4	1.1	i	6
N#Cc1c(N)nc2c(c1-c1ccncc1)CCCC2	10%	1.1	9	3.2*	i	3
COC(=O)c1cc2c(=O)n3cccc(C)c3nc2n(Cc2cccnc2)c1=N	3%	1	0	2.3*	·	5
Cc1nc(SC2C=CS(=O)(=O)C2)n[nH]1 (stereo not given)	4%	0.96	11*	1	i	0
CCOC(=O)C1CCCN(c2ncnc3c2[nH]c2cccc(OC)c23)C1 (stereo not given)	8%	1.1	12	3.7*	·	4
Cc1cccc(C2CC(c3ccc(Br)cc3)Nc3nc(N)nn32)c1 (stereo not given)	2%	0.99	1	1.1	i	12
Cc1ccc(C)c(S(=O)(=O)Nc2ccc3scnc3c2)c1	6%	1.1	2	1.1	i	7
COc1ccccc1-c1c(C)oc2cc(OC(=O)c3ccco3)ccc2c1=O	14%	1.1	1	2.1*	i	15
SMILES	NADH enzymes	Abs 340nm	Spn PMK inh	Fluor 339 460	DPM-DC inhibit	MK inhibit
Cc1cc(NC(=O)c2sccc2C)n(-c2cccc(Cl)c2)n1	5%	0.98	14	1.1	i	2
CC(C)c1ncc(C(O)c2cccc3ccccc23)n1C (stereo not given)	2%	0.99	5	1	i	1
O=C(NCCc1ccc(Cl)cc1)C1CCN(C(=O)c2sccc2-n2cccc2)CC1	6%	0.99	14	0.99	i	4
CCOC(=O)c1sc(C)c(C(=O)NCCCN2CCOCC2)c1N	7%	1.1	4	2.3*	i	4
O=C(c1ccc2c3c(cccc13)CC2)N1CCN(c2ncccn2)CC1	5%	1	7	1.1	i	8
O=c1[nH]c2ccccc2nc1C(F)(F)C(F)F	5%	1.1	4	2.1*	·	6
N#Cc1nc(-c2ccco2)oc1N1CCCC1	14%	1.1	13	3.9*	·	14
COc1cc2[nH]c(=O)n3nc(-c4ccccc4)nc3c2cc1OC	16%	1.1	19	2.1*	·	13
CCN1CCN(c2cc(C)c3cc(NC(=O)Cc4ccc(OC)c(OC)c4)ccc3n2)CC1	1%	1.1	0	2.1*	·	2
CCN1CCN(c2ncnc3c2sc2nc(N4CCOCC4)c4c(c23)CCC4)CC1	14%	1.1	0	1.6	i	14
CN1CCN(c2cc3c(c4c2[nH]c2ccccc24)C(=O)CC(C)(C)C3)CC1	7%	1.1	9	2.1*	·	5
Cn1c(NCc2c[nH]c3ccccc23)nc2ccccc21	4%	0.98	11	1.1	i	2
COC(=O)c1ccc(CSc2ncnc3c2nnn3-c2ccc(OC)cc2)o1	2%	1	3	1.1	i	5
COc1nc2cc(C)ccc2cc1-c1noc(-c2cccnc2)n1	6%	1	12	1.3	i	6
CCOc1ccc(NC(=O)CSc2nc3c(c(=O)n2C)SC(C)C3)cc1 (stereo not given)	8%	1.1	2	0.96	i	0
Cc1ccc2cc(-c3noc(C4CCCO4)n3)c(=O)[nH]c2c1 (stereo not given)	0%	1.1	0	2.2*	·	0
CCS(=O)(=O)c1ccc(O)c(NC(=O)Nc2ccccc2)c1	20%	1	18	1	i	42*
C=CCn1sc(=N)c(C#N)c1N	7%	1	22	1.1	i	0
O=C(O)c1ccccc1NS(=O)(=O)c1ccc2c3c(cccc13)C(=O)N2	7%	1	8	1.1	i	13
COc1ccc(N(Cc2ccco2)C(=O)c2ccccc2F)cc1OC	5%	0.99	9	1.1	i	5
CCOc1cc(C)nc(N2CCN(C3CCCCC3)CC2)n1	4%	1	12	1	i	0
COC(=O)c1ccccc1NC(=O)c1cc(-c2ccc(OC)c(OC)c2)on1	9%	0.98	17	1.7	i	7
COc1ccc(-c2ccc(-c3noc(-c4ccc(OC)c(OC)c4)n3)c(OC)n2)cc1	15%	1.1	15	3.9*	·	14
COC(=O)c1ccccc1NC(=O)c1ccc(-c2ccccc2F)o1	2%	1	10	2.2*	·	6
